Measured values from PubChem BioAssay (NCATS).
Records with an inconclusive call do not appear. Where a call stands in place of a potency, no number is given. A number with no mark means an inactive call. Calls of active or inactive are those of the source. Calls follow the shape of the dose curve; as a rule, active = well fitted curve in the direction sought with a large enough effect; inconclusive = small, poorly fitted or top-dose-only effect, or another doubt; inactive = no such curve, though single readings can be large; an effect the other way counts as inactive or inconclusive.

Tests used:
[1] = target: Rap guanine nucleotide exchange factor 3 (Homo sapiens) (UniProt O95398); assay: Confirmatory qHTS for antagonist of cAMP-regulated guanine nucleotide exchange factor 3 (EPAC1) (AID 1645880); details: EPAC1 Rap1B-BODIPY-GDP exchange, fluorescence; activity, negative = inhibition: at 115 µM (top of the series); also: nearly all actives have a fitted effect of over 55% in size; also: potency is read from the fitted curve at half-maximal effect
Sequence of Rap guanine nucleotide exchange factor 3 (Homo sapiens) (O95398 whole entry, looked up): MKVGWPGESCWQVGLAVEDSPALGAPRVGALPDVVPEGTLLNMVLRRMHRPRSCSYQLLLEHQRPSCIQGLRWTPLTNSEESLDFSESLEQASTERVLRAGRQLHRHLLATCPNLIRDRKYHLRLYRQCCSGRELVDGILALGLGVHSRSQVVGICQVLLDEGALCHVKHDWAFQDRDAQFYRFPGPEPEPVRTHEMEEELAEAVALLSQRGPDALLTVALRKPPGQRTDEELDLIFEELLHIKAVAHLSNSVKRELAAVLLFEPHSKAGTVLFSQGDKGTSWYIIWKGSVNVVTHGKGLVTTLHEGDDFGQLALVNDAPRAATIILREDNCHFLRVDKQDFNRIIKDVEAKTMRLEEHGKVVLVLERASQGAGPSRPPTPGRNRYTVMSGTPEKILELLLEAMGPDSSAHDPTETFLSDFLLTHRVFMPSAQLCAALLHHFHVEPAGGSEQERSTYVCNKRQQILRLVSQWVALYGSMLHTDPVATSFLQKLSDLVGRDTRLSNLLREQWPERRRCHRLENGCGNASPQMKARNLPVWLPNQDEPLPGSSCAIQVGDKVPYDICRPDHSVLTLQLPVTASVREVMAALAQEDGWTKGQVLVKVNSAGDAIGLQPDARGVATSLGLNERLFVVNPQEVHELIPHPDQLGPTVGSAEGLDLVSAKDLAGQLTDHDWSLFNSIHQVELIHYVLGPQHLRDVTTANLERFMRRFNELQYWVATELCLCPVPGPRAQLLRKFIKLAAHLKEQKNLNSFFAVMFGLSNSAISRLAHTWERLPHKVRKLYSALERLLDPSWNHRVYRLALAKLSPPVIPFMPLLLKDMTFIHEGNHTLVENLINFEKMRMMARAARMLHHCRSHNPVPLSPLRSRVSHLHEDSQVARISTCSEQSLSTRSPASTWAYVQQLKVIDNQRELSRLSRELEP
Outline: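 Nucleotide exchange uses 100 nM EPAC1, 250 nM RAP1B-BODIPY-GDP and 50 uM GDP, with compounds in a concentration-titration series. After 5 min at room temperature, fluorescence (480 nm ex/540 nm em) is read every 5 min for 30 min. Data are normalized to control ATA and DMSO.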

[2] = target: Rap guanine nucleotide exchange factor 3 (Homo sapiens) (UniProt O95398); assay: Confirmatory qHTS for agonist of cAMP-regulated guanine nucleotide exchange factor 3 (EPAC1) (AID 1645881);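 also: EPAC1 catalysed release of BODIPY-GDP from Rap1B seen as fluorescence loss; nearly all actives have a fitted effect of over 75% in size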
[3] = target: Rap guanine nucleotide exchange factor 4 (Homo sapiens) (UniProt Q8WZA2); assay: Confirmatory qHTS for agonist of cAMP-regulated guanine nucleotide exchange factor 4 (EPAC2) (AID 1645884);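 also: nucleotide exchange releases bodipy-GDP from Rap1 and this lowers its fluorescence; nearly all actives have a fitted effect of over 65% in size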
Sequence of Rap guanine nucleotide exchange factor 4 (Homo sapiens) (Q8WZA2 whole entry, looked up): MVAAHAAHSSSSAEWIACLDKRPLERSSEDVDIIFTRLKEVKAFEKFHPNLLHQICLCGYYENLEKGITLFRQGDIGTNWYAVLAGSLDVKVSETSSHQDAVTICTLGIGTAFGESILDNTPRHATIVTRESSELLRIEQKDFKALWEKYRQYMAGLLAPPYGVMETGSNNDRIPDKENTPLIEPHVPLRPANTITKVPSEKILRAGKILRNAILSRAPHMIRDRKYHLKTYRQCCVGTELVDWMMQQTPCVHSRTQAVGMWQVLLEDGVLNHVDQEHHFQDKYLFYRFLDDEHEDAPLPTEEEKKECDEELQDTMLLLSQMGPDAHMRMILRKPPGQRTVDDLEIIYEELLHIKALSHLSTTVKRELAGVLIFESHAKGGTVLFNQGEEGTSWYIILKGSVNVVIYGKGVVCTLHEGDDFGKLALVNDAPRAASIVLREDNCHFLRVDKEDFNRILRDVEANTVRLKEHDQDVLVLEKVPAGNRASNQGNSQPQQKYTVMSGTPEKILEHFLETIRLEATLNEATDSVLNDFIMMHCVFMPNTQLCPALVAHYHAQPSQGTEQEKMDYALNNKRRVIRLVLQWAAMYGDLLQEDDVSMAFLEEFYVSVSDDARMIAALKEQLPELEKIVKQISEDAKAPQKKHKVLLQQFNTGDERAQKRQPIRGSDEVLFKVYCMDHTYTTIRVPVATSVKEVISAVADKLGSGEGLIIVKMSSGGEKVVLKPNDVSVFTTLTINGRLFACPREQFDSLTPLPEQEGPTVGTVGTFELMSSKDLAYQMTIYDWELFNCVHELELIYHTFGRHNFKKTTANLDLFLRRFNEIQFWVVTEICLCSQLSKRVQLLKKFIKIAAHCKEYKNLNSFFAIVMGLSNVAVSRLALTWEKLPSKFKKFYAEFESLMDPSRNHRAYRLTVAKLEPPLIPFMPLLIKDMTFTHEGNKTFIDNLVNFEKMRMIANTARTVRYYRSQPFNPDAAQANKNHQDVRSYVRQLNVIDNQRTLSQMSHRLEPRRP

[4] = target: Rap guanine nucleotide exchange factor 3 (Homo sapiens) (UniProt O95398); assay: Counterscreen qHTS for antagonist of cAMP-regulated guanine nucleotide exchange factor 3 (EPAC1) (AID 1645888);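 also: fluorescence loss as bound BODIPY-GDP is released from Rap1B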
Outline: (§1)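 Rap1B-BODIPY-GDP 250 nM + GDP 50 uM; cpds 7-pt, final 9.74 nM–152 uM (activator mode) or from 7.32 nM upwards (inhibitor mode); RT; FI 480/540 nm at 5 and 30 min, then ± cAMP, reread.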

[5] = target: Rap guanine nucleotide exchange factor 3 (Homo sapiens) (UniProt O95398); assay: Counterscreen qHTS for agonist of cAMP-regulated guanine nucleotide exchange factor 3 (EPAC1) (AID 1645889); also: nearly all actives have a fitted effect of over 40% in size
Outline: as §1

| SMILES | Potency [1] | Potency [2] | Potency [3] | Potency [4] | Potency [5] | activation [3] | activity change, negative = inhibition [4] | activation [5] |
| --- | --- | --- | --- | --- | --- | --- | --- | --- |
| CCOC(=O)C1=C(N)c2ccccc2CC1C1CCCC1 (stereo not given) | inactive | inactive | inactive | inactive | inactive |  |  |  |
| CC(C)(C)c1ccc(OCC(=O)Nc2ccc(C(=O)Nc3ccccc3C(=O)O)cc2)cc1 | 75.7 µM (active) | inactive | inactive | inactive | inactive |  |  |  |
| O=C(c1ccc(-c2ccccc2Cl)o1)N1CCC1 | inactive | inactive |  |  |  | 0.137% [at 17.1 µM, percent relative to cAMP agonist control] | -16.6% [at 30.8 µM] | 3.77% [at 30.8 µM] |
| O=C1CCc2cc(S(=O)(=O)NCc3ccc(F)cc3)cc3c2N1CC3 | inactive | inactive | inactive | inactive | inactive |  |  |  |
| O=C(O)CN1C(=O)/C(=C\c2cc(Br)ccc2OCc2ccc([N+](=O)[O-])cc2)SC1=S | 30.1 µM (active) | inactive | inactive | inactive | inactive |  |  |  |
| CC(C)c1ccc(OCC(=O)Nc2cccc(C(=O)Nc3ccccc3C(=O)O)c2)cc1 | 75.7 µM (active) | inactive | inactive | inactive | inactive |  |  |  |
| O=C(c1ccco1)N(Cc1ccccc1)c1cccc([N+](=O)[O-])c1 | inactive | inactive | inactive | inactive | inactive |  |  |  |
| CCCCN(CCCC)Cc1cc(=O)oc2cc(C)c(Cl)cc12 | inactive | inactive | inactive | inactive | inactive |  |  |  |
| O=C(COc1ccccc1Br)Nc1ccccc1C(F)(F)F | inactive | inactive | inactive | inactive | inactive |  |  |  |
| CC1(C)c2ccccc2N(CC(N)=O)C12C=Cc1ccccc1O2 (stereo not given) | inactive | inactive |  |  |  | -0.49% [at 17.1 µM, percent relative to cAMP agonist control] | 6.74% [at 30.8 µM] | 10.1% [at 30.8 µM] |
| COc1ccc(C2CC(=O)c3ccccc3O2)cc1 (stereo not given) | inactive | inactive | inactive | inactive | inactive |  |  |  |
| O=C1CC(=O)Nc2cc(S(=O)(=O)Nc3ccc(Cl)c(C(F)(F)F)c3)ccc2N1 | inactive | inactive | inactive | inactive | inactive |  |  |  |
| CCCCOc1ccc(/C=C/C(=O)OCC(=O)NC(=O)NCC(C)C)cc1OCC | inactive | inactive | inactive | inactive | inactive |  |  |  |
| Cc1ccc2oc(C(=O)N3CCCCCC3)c(C)c2c1 | inactive | inactive | inactive | inactive | inactive |  |  |  |
| Cc1ccc(-c2ccccc2C2=CC(=O)CC(C)(C)C2=O)cc1 | inactive | inactive |  |  |  | -2.04% [at 17.1 µM, percent relative to cAMP agonist control] | 11.7% [at 30.8 µM] | 11.7% [at 30.8 µM] |
| O=S1(=O)[C@H]2CC3O[C@]2(C[C@@H]3c2ccc(F)cc2)CN1Cc1ccc(Cl)cc1 | inactive | inactive | inactive | inactive | inactive |  |  |  |
| Cc1cc(/C=C2\SC(=S)NC2=O)c(C)n1-c1ccc(O)cc1 | 84.9 µM (active) | inactive | inactive | inactive | inactive |  |  |  |
| CNc1nc(C)cc(C)c1S(=O)(=O)c1ccc(C)cc1 | inactive | inactive |  |  |  | 6.77% [at 17.1 µM, percent relative to cAMP agonist control] | -11.2% [at 30.8 µM] | 14.5% [at 30.8 µM] |
| Cc1ccc(C(C)C)c(OCc2ccc(C(=O)N/N=C/c3ccc(O)c(O)c3)cc2)c1 | 33.8 µM (active) | inactive | inactive | inactive | inactive |  |  |  |
| CCOC(=O)c1c(NC(=O)/C=C/c2ccc3c(c2)OCO3)sc(C)c1CC | inactive | inactive | inactive | inactive | inactive |  |  |  |
| CCN(CC(=O)Nc1c(F)cccc1F)C(=O)/C=C/c1ccc2ccccc2n1 | 8.49 µM (active) | inactive | inactive | inactive | inactive |  |  |  |
| Cc1onc(-c2c(Cl)cccc2Cl)c1C(=O)c1ccc(F)cc1 | inactive | inactive | inactive | inactive | inactive |  |  |  |
| COc1ccccc1OCCOc1ccc(/C=C2\C(=N)N3N=C(S(C)(=O)=O)SC3=NC2=O)cc1 | 67.5 µM (active) | inactive | inactive | inactive | inactive |  |  |  |
| O=C(CN1CCCCCC1)Nc1ccccc1Oc1ccccc1 | inactive | inactive | inactive | inactive | inactive |  |  |  |
| C=CCn1c(SC(F)F)nc2scc(-c3ccco3)c2c1=O | inactive | inactive | inactive | inactive | inactive |  |  |  |

| SMILES | Potency [1] | Potency [2] | Potency [3] | Potency [4] | Potency [5] | activation [3] | activity change, negative = inhibition [4] | activation [5] |
| --- | --- | --- | --- | --- | --- | --- | --- | --- |
| Cc1ccc(NC(=O)COC(=O)c2ccccc2-c2nc3ccccc3s2)c(C)c1 | inactive | inactive | inactive | inactive | inactive |  |  |  |
| CCC(C(=O)OC(C)C)c1ccc2ccccc2c1 (stereo not given) | inactive | inactive | inactive | inactive | inactive |  |  |  |
| Cc1nnc(SCc2ccccc2CSc2nnc(C)s2)s1 | inactive | inactive | inactive | inactive | inactive |  |  |  |
| CC(=O)c1c(-c2ccccc2)c2cc(Cl)ccc2n(C)c1=O | inactive | inactive |  |  |  | -9.72% [at 17.1 µM, percent relative to cAMP agonist control] | -1.67% [at 30.8 µM] | 9.36% [at 30.8 µM] |
| CCOc1ccc(Br)cc1S(=O)(=O)Nc1ccc(S(=O)(=O)Nc2cc(C)on2)cc1 | 19 µM (active) | inactive | inactive | inactive | inactive |  |  |  |
| COCCN(CCOC)Cc1cc(=O)oc2cc(C)c(Cl)cc12 | inactive | inactive | inactive | inactive | inactive |  |  |  |
| c1ccc(C(c2ccccc2)c2ccn[nH]2)cc1 | inactive | inactive |  |  |  | 1.43% [at 17.1 µM, percent relative to cAMP agonist control] | -9.38% [at 30.8 µM] | 11.3% [at 30.8 µM] |
| COc1cc(SC)ccc1C(=O)Nc1c(C)cccc1C | inactive | inactive |  |  |  | -7.76% [at 17.1 µM, percent relative to cAMP agonist control] | -15.6% [at 30.8 µM] | 6.15% [at 30.8 µM] |
| CCCC(=O)NCCCc1nc2ccccc2n1C | inactive | inactive | inactive | inactive | inactive |  |  |  |
| Cc1ccccc1-c1cc2nc(NCCN3CCNC3=O)n(C)c(=O)c2s1 | inactive | inactive | inactive | inactive | inactive |  |  |  |
| CCCN(C(=O)COC(=O)COc1c(C)cccc1C)c1c(N)n(Cc2ccccc2)c(=O)[nH]c1=O | inactive | inactive | inactive | inactive | inactive |  |  |  |
| O=C(NN1C(=O)/C(=C/c2ccc(O)c([N+](=O)[O-])c2)SC1=S)c1ccccc1Cl | 84.9 µM (active) | inactive | inactive | inactive | inactive |  |  |  |
| CCOC(=O)C1CCCCN1Cc1cccc(Oc2ccccc2)c1 (stereo not given) | inactive | inactive |  |  |  | 6.17% [at 17.1 µM, percent relative to cAMP agonist control] | -24.9% [at 30.8 µM] | 29% [at 30.8 µM] |
| COc1nc(-c2ccccc2)c2cc(Br)ccc2n1 | inactive | inactive |  |  |  | -6.23% [at 17.1 µM, percent relative to cAMP agonist control] | 8.88% [at 30.8 µM] | 24.2% [at 30.8 µM] |
| COC(=O)c1cn(C(=O)c2ccccc2Cl)c2ccccc12 | inactive | inactive |  |  |  | 7.27% [at 17.1 µM, percent relative to cAMP agonist control] | -1.26% [at 30.8 µM] | 20.7% [at 30.8 µM] |
| Cc1ccc2oc(C(=O)N(Cc3ccc(N(C)C)cc3)CC3CCCO3)c(C)c2c1 (stereo not given) | inactive | inactive | inactive | inactive | inactive |  |  |  |
| O=C(O)CCSc1nnc(COc2cccc3ccccc23)n1-c1cccc(Cl)c1 | inactive | inactive | inactive | inactive | inactive |  |  |  |
| CCN(CC(=O)Nc1ccccc1C(=O)NC1CC1)Cc1cccs1 | inactive | inactive | inactive | inactive | inactive |  |  |  |
| Cc1cccc(C)c1OCC(=O)Nc1ccccc1N1CCCCC1 | inactive | inactive | inactive | inactive | inactive |  |  |  |
| COc1cc(/C=C2\SC(=Nc3ccc(Cl)c(C(=O)O)c3)NC2=O)c(Br)c(Br)c1O | 2.82 µM (active) | inactive |  |  |  | 9.28% [at 17.1 µM, percent relative to cAMP agonist control] | -1.87% [at 30.8 µM] | 0.17% [at 30.8 µM] |
| O=C(CN1C(=O)N/C(=C\c2ccccc2OCc2ccc(C(=O)O)cc2)C1=O)Nc1ccc(F)cc1 | 42.6 µM (active) | inactive | inactive | inactive | inactive |  |  |  |
| Brc1ccc(C2Nc3cccc4cccc(c34)N2)cc1 | inactive | inactive | inactive | inactive | inactive |  |  |  |
| C[C@H](CO)N1C[C@H](C)[C@@H](CN(C)C)Oc2c(NS(=O)(=O)c3ccccc3)cccc2C1=O | inactive | inactive | inactive | inactive | inactive |  |  |  |
| Oc1ccc(/C=N/Nc2ncnc3nc[nH]c23)cc1 | inactive | inactive |  |  |  | -0.35% [at 17.1 µM, percent relative to cAMP agonist control] | 4.9% [at 30.8 µM] | 4.78% [at 30.8 µM] |
| Cc1ccc(-c2noc(CSc3nnnn3C3CCCCC3)n2)cc1 | inactive | inactive | inactive | inactive | inactive |  |  |  |
